# Measurements as given in paper PMC6212790, “How bacterial xenogeneic silencer rok distinguishes foreign from self DNA in its resident genome”.
# Over roughly 33,000 sequences, “e-score” has its median near -0.038; the highest 2% begin near 0.33. The full list was thinned out, with the highest values kept by preference.
# Target: T1, GST-Rok-C97-191 (Bacillus subtilis subsp. subtilis str. …, UniProt O34857 97-191)
# T1 sequence: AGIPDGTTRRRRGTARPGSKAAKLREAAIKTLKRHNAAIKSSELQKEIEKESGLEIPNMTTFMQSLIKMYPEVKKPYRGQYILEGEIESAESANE
# Assay: protein binding microarray; Rok is a gene silencer of Bacillus subtilis; high values mean tight binding
# Conditions: protein: recombinant; tags: GST (pTH5325, pDEST15-Magic modified); dsDNA, one strand shown
# In short: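 Every oligonucleotide joins a 25-mer constant primer to a 35-mer variable part drawn from a de Bruijn sequence of order 10, so each non-palindromic 8-mer appears at least 32 times and each palindromic 8-mer 16 times. The preference for every 8-mer is reported as a unitless, rank-based enrichment score (E-score). This score spans 0.5 for the most favored 8-mer to −0.5 for the most disfavored.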
row,Sequence,binding signal
1,AAGACCGG,-0.0043 E-score
2,CATAGTTC,0.168 E-score
3,ACCTGTGC,-0.159 E-score
4,TTGTAAAA,0.265 E-score
5,CTATTACA,0.35 E-score
6,GTACAGTA,0.283 E-score
7,CTAAACGA,-0.0375 E-score
8,GCGATATA,0.282 E-score
9,CTTATTAA,0.117 E-score
10,ACCAACAT,0.157 E-score
11,GATATACC,0.153 E-score
12,AAGTAAAC,0.116 E-score
13,GAATAGAA,0.209 E-score
14,AAATTATC,0.364 E-score
15,ATTAGGGC,-0.073 E-score
16,GATATAGA,0.244 E-score
17,AAACTAGA,0.354 E-score
18,ACTTTCGC,0.0461 E-score
19,AATTACAA,0.251 E-score
20,CCTTAGGA,0.047 E-score
21,GTTATTAA,0.22 E-score
22,ACGGTAGT,0.408 E-score
23,AGAAAACA,0.0817 E-score
24,CTATTACC,0.312 E-score
25,CTCTCGCA,-0.118 E-score

row,Sequence,binding signal
1,GTGTAGAA,0.293 E-score
2,GAGGTAGA,0.334 E-score
3,AAGTTTAA,-0.0234 E-score
4,CGAAACTA,0.425 E-score
5,ACATACGC,-0.0272 E-score
6,CATAATGA,0.175 E-score
7,CCGTTTAA,-0.0736 E-score
8,ACTGAAGG,-0.0541 E-score
9,GAGTGTAA,0.0764 E-score
10,AGTTTCTG,0.0882 E-score
11,AGCAGTCA,0.0635 E-score
12,GCATACTA,0.241 E-score
13,CACAAGTA,0.205 E-score
14,ACACAACT,0.0324 E-score
15,AATACTAA,0.287 E-score
16,AGTTCTAA,0.142 E-score
17,GGTACAAA,0.216 E-score
18,ACAGGCGG,-0.187 E-score
19,CGAAAACA,0.348 E-score
20,CTAAATTA,0.141 E-score
21,ACCGGTAG,0.335 E-score
22,CCTATAAG,0.0895 E-score
23,ACAGTAGA,0.364 E-score
24,CAACTACG,0.113 E-score
25,GAATGCAA,-0.0262 E-score

row,Sequence,binding signal
1,ATGGGGCC,-0.169 E-score
2,AGAGTAGG,-0.15 E-score
3,AGGTTCAC,-0.111 E-score
4,GGATGAAC,0.0137 E-score
5,GAAGGCTA,-0.0559 E-score
6,GCTCGACA,-0.145 E-score
7,AGTAGCTG,0.233 E-score
8,CATCAGAC,-0.171 E-score
9,ATAACTAT,0.383 E-score
10,AAATATTC,0.219 E-score
11,CATGTACC,0.227 E-score
12,TCGTAGAA,0.236 E-score
13,GAAATCTA,0.383 E-score
14,AGATAGTA,0.376 E-score
15,GTATAGTA,0.25 E-score
16,CGTACTAG,0.0424 E-score
17,GCTTGAAC,-0.0848 E-score
18,GCCTACTA,0.229 E-score
19,TACTACTA,0.44 E-score
20,AAACTGGG,-0.197 E-score
21,GTCTACCA,0.15 E-score
22,AACAACTT,0.144 E-score
23,GGTTATTA,0.0524 E-score
24,TCAATTAA,0.161 E-score
25,AGATATAG,0.188 E-score

row,Sequence,binding signal
1,AATATACT,0.367 E-score
2,TAGACCCA,0.00211 E-score
3,ACTATAGC,0.207 E-score
4,AAATCTGC,-0.0413 E-score
5,CCGGACAA,-0.145 E-score
6,AAAAGATA,0.137 E-score
7,AATGATGA,0.00727 E-score
8,AGACTACT,0.198 E-score
9,ATGGTATC,0.0289 E-score
10,GCGGTTAA,0.123 E-score
11,TGAGAAAA,0.154 E-score
12,ATTGATAC,0.22 E-score
13,ACTATACT,0.0926 E-score
14,CGAATCAA,-0.196 E-score
15,CATTAACC,-0.0128 E-score
16,ATAAAATA,0.396 E-score
17,ACTGACCA,-0.00734 E-score
18,TACTAGGA,0.115 E-score
19,AGTACTTG,0.296 E-score
20,CGATCGAA,0.239 E-score
21,GACTTTAC,-0.0515 E-score
22,ATGTAGTG,0.163 E-score
23,CCGACAAC,-0.076 E-score
24,ATACCATA,0.267 E-score
25,CAATGGGC,-0.197 E-score

row,Sequence,binding signal
1,ATATATTA,0.447 E-score
2,AGAATTTC,0.255 E-score
3,GTGCTAGA,0.197 E-score
4,CCGTTCTA,0.108 E-score
5,GGTAATTA,0.395 E-score
6,ATTTACTA,0.439 E-score
7,GGAGTAAA,0.000261 E-score
8,CGGCTAAC,0.00729 E-score
9,AGTAGTTA,0.424 E-score
10,CACTACCG,0.065 E-score
11,ACTACAAC,0.295 E-score
12,AATAGAAC,0.151 E-score
13,CCACTAAC,0.0126 E-score
14,AAAATCTC,0.242 E-score
15,ATACCATC,0.0328 E-score
16,GACCATAA,0.0376 E-score
17,CATATTGC,0.0992 E-score
18,CCTAGCTA,0.144 E-score
19,CTTCGAAC,-0.152 E-score
20,CAAGAAAC,0.224 E-score
21,CGAAAATA,0.204 E-score
22,GCAATTTA,0.257 E-score
23,ACAACTAT,0.321 E-score
24,AAATGCTT,-0.000293 E-score
25,TACTACCA,0.404 E-score

row,Sequence,binding signal
1,ACTGCACC,0.128 E-score
2,CTAAGTAG,0.275 E-score
3,CATTATAC,0.177 E-score
4,ATAAGAAG,0.0784 E-score
5,CTAGCTAA,0.127 E-score
6,CATCTACA,0.0976 E-score
7,TAAAAATA,0.351 E-score
8,AGGTTCAG,0.0249 E-score
9,AACTACCT,0.412 E-score
10,GCCCATTA,-0.125 E-score
11,CTGACAAG,-0.143 E-score
12,TATCTACA,0.361 E-score
13,GGTAGAAA,0.465 E-score
14,AACTAGTG,0.376 E-score
15,CAATACCG,0.121 E-score
16,TACCTAAA,0.369 E-score
17,CAGTACTA,0.264 E-score
18,TGATATAA,0.309 E-score
19,TCGCCCAA,-0.12 E-score
20,TACTTATA,0.331 E-score
21,AAACTAAC,0.308 E-score
22,GAGAGTGC,-0.103 E-score
23,AATAATAA,0.371 E-score
24,ATTAGTTA,0.336 E-score
25,GCCGCGCA,-0.14 E-score

row,Sequence,binding signal
1,ACTAAAAA,0.26 E-score
2,CAAGCTAG,0.137 E-score
3,GGTAAAAC,0.121 E-score
4,ATTACCTG,0.0992 E-score
5,GTCTGACA,-0.163 E-score
6,AAATGTAT,0.27 E-score
7,GCACAAAC,-0.0175 E-score
8,GAATTCTC,0.0595 E-score
9,CCTAAATA,0.155 E-score
10,CGTTTGTA,0.113 E-score
11,CCAGTTGA,-0.091 E-score
12,GAATATTC,0.339 E-score
13,CTACCTAG,0.243 E-score
14,AATGACAT,0.115 E-score
15,ATCTAGTC,0.287 E-score
16,CTAACTAG,0.268 E-score
17,ATACAAAT,0.337 E-score
18,CTTTCTAC,0.447 E-score
19,GAATCTAA,0.188 E-score
20,GAGGGAAC,-0.0649 E-score
21,ATATATCG,0.366 E-score
22,AATCCGAA,0.0539 E-score
